Screens from PubChem.
This is a sample that favours compounds with a hit; in the whole collection about 3.7% have one here.
FadD28 binding – inhibitors of FadD28 bisubstrate probe binding, primary screen, biochemical, fluorescence polarization, single point; Mycobacterium tuberculosis FadD28 fatty-acid-AMP ligase; hit rate 0.22% among 360,000; inhibition, % at 12.5 µM; in the data active means inhibition above about 8.5%, passing the limit was not always enough; inconclusive means no clear call, values can overlap the other calls
Rv3671c inh – Rv3671c serine protease inhibitors, primary screen, biochemical, fluorescence polarization, M. tuberculosis H37Rv | P9WHR9 | inhibition, % at 5.96 µM | hit rate 0.048% among 320,000 | AID 2606, 2010; in the data active means inhibition above about 38%;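 further: extracellular domain of Rv3671c used as enzyme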
Target sequence (P9WHR9 whole entry, looked up, the tested form may be a part): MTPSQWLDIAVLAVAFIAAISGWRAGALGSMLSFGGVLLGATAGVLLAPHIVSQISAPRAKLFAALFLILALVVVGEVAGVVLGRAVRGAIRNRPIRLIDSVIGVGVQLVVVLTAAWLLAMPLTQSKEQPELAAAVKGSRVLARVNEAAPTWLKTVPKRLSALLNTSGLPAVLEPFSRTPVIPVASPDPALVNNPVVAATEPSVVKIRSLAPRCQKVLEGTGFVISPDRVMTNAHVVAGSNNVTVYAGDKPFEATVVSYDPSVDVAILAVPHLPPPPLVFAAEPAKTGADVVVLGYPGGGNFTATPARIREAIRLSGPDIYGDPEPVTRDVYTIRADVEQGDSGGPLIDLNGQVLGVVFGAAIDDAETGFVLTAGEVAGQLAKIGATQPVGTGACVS
GDH-TPI counter-1 – GDH-TPI coupling enzyme inhibitors, primary screen, artefact control for M. tuberculosis FBA inhibitor project, biochemical, absorbance, full deck; AID 588335, 2011; hit rate 1.2% among 360,000; GDH-TPI coupled enzyme counterscreen, NADH absorbance; inhibition, % at 4.8 µM; in the data active means inhibition above about 30%
Mtb FBA inh – Mtb FBA enzyme inhibitors, primary screen, biochemical, fluorescence, strain H37Rv | Fructose-bisphosphate aldolase (Mycobacterium tuberculosis (strain ATCC 25618 / H37Rv)), … | purified M. tuberculosis FBA, fluorescence read-out | inhibition, % at 1 µM | hit rate 2.3% among 360,000; in the data active means inhibition above about 27%
Target sequence (P9WQA3 whole entry, looked up): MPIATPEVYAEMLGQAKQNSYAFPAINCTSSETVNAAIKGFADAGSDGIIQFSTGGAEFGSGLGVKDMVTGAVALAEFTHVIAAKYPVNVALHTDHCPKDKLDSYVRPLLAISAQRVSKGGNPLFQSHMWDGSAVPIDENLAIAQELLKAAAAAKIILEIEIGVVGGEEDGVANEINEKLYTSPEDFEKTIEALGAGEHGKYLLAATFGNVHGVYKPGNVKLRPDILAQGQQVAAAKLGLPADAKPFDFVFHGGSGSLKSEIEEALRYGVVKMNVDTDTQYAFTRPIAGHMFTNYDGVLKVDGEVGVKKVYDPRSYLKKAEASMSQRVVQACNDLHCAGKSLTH
Mtb betalactam – beta-lactam sensitization of Mtb H37Rv, H37Rv | M. tuberculosis H37Rv growth with meropenem, percent inhibition | inhibition, % at 25 µM | hit rate 0.27% among 330,000;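 further: growth measured after seven days incubation then overnight dye step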
Mtb UGM inh – M. tuberculosis UGM enzyme inhibitors, primary screen, biochemical, fluorescence polarization, single point. purified UGM, fluorescence polarization probe displacement. inhibition, % at 10 µM. hit rate 0.06% among 320,000. AID 504406, 2011; in the data active means inhibition above about 10%, passing the limit was not always enough; inconclusive means no clear call, values can overlap the other calls
Mtb FBA confirm – M. tuberculosis aldolase blockers, biochemical, fluorescence, strain H37Rv, confirmation | AID 651616, 2012 | purified M. tuberculosis FBA, fluorescence read-out | hit rate 78% among 5,600 | inhibition, % at 1 µM | shares compounds with Mtb FBA inh; in the data active means inhibition above about 27%
GDH-TPI counter-2 – GDH-TPI coupling enzyme inhibitors, artefact control for M. tuberculosis FBA inhibitor project, biochemical, fluorescence, high throughput; shares compounds with Mtb FBA inh; GDH-TPI coupled enzyme counterscreen; inhibition, % at 1 µM; hit rate 81% among 5,600; in the data active means inhibition above about 10%
GDH-TPI dose – GDH-TPI coupling enzyme inhibitors, dose response, artefact control for M. tuberculosis FBA inhibitor project, biochemical, fluorescence, IC50; shares compounds with Mtb FBA inh; GDH-TPI coupled enzyme assay, artifact counterscreen; IC50, µM; hit rate 79% among 170; AID 652145, 2013
Large screens that a line does not name were inactive (follow-up assays come after a bar, where shown). Unless noted, how the calls were made is not given here.

COc1ccc(/C=C2\SC(=O)N(CC(=O)Nc3ccc(O)cc3)C2=O)cc1OC	none (no result: Rv3671c inh)
N#Cc1c(N)n(CCNC(=O)c2ccccc2)c2nc3ccccc3nc12	Mtb FBA inh 98 | Mtb FBA confirm active | GDH-TPI counter-2 active
O=C(NC1CC1)c1ccc2sc([C@H]3C[C@H](O)[C@@H](CO)O3)nc2c1	none (no result: Rv3671c inh, Mtb betalactam, Mtb UGM inh)
O=c1oc2cc(O)ccc2cc1-c1nc2c(s1)CCc1ccccc1-2	Mtb FBA inh 38 | GDH-TPI counter-2 active
O=C(CSc1ccc2nc(-c3ccccc3)cn2n1)NCC1CCCO1 (stereo not drawn)	Mtb FBA inh 111.0 | Mtb FBA confirm active | GDH-TPI counter-2 active
COc1ccc(-c2c3c(cc4ncn(Cc5ccccc5)c24)COC3=O)cc1	Mtb FBA inh 63 | Mtb FBA confirm 141 | GDH-TPI counter-2 138
Oc1cccc(/C=N/NC(=S)NCCN2CCOCC2)c1O	none
COc1cc(-c2cc(-c3ccc(N)cc3)[nH]c(=O)c2C#N)cc(OC)c1OC	none
CC1(C)Cc2nc3sc4c(N(CCO)CCO)nnnc4c3cc2CO1	Mtb FBA inh 36 | Mtb FBA confirm active | GDH-TPI counter-2 188
O=c1c2c([nH]c3ccccc13)CCCCC2	none
CCOc1ccc2cc(C(=O)NCc3ccccc3)c(=N)oc2c1	Mtb FBA inh 40.9 (no result: FadD28 binding) | Mtb FBA confirm 52.7 | GDH-TPI counter-2 35.2
Cc1nn(-c2ccccc2)c2nc(Cl)c(C(=O)O)cc12	Mtb FBA inh 31 | Mtb FBA confirm active | GDH-TPI counter-2 active
Cc1ccc(C(=O)Oc2ccc3ccc(=O)oc3c2)cc1	none
COc1ccc(-c2cn3cc(C(=O)NN)ccc3n2)cc1	Mtb FBA inh 41.8 | Mtb FBA confirm 88.6 | GDH-TPI counter-2 78.0
CCOC(=O)C1CCN(C(=O)Cn2cnc3sc(C)c(S(=O)(=O)N4CCCCC4)c3c2=O)CC1	none
COc1ccc(CCNC(=O)COC(=O)c2ccccc2NCCO)cc1OC	Mtb FBA inh 91 | Mtb FBA confirm 128 | GDH-TPI counter-2 78
COc1cccc(NC(=O)c2sc3nc(N4CCOCC4)c4c(c3c2N)CCCC4)c1	Mtb FBA inh 29 | Mtb FBA confirm 48 | GDH-TPI counter-2 45
CCOC(=O)c1c(-n2c(C)cc(/C=C3/C(=O)NC(=O)N(CC)C3=O)c2C)sc2c1CCCC2	none
CCCN(CC(=O)Nc1ccccc1C)C(=O)CCCOc1ccc(Br)cc1	Mtb FBA inh 38 | Mtb FBA confirm inactive | GDH-TPI counter-2 inactive
CN(C)CCNC(=O)c1cccc2nc3c(ccc4ccccc43)nc12	none (no result: Rv3671c inh, Mtb betalactam, Mtb UGM inh)
C=COC(=O)CSc1nc(-c2cccs2)ccc1C#N	Mtb FBA inh 30 | Mtb FBA confirm 71 | GDH-TPI counter-2 53
FC(F)(F)c1cccc(Cc2noc(CN3CCCC(CN4CCCC4)C3)n2)c1 (stereo not drawn)	none
Cc1ccc2nc(-c3ccc(NC(=O)CSc4nc(N)cc(=O)[nH]4)cc3)sc2c1	Mtb FBA inh 36.5 | Mtb FBA confirm 72.5 | GDH-TPI counter-2 42.5
Cc1cccn2c(=O)c3cc(C(=O)N4COCC4(C)C)sc3nc12	Mtb FBA inh 44.1 | Mtb FBA confirm 191.5 | GDH-TPI counter-2 148.8
O=S(=O)(Nc1ccc(-c2cn3c(n2)SCC3)cc1)c1cccs1	none
CC1(C)Cc2c(c(-c3ccccc3Cl)[nH]c(=O)c2C#N)CO1	none
CCCn1c(N)c(C(=O)COC(=O)/C=C/c2ccc(OC(F)F)c(OC)c2)c(=O)[nH]c1=O	none
CC(=O)Nc1ccc(-c2cn3cc(C)ccc3n2)cc1	Mtb FBA inh 74.3 | Mtb FBA confirm active | GDH-TPI counter-2 145.2
Cc1ccc(CNC(=O)c2ccccc2NS(=O)(=O)c2ccc(Cl)nc2)cc1	none
O=C1[C@H]2C(c3ccccc3)=NN(c3ccccc3)[C@H]2C(=O)N1c1ccccc1	Mtb FBA inh 31 | Mtb FBA confirm 67 | GDH-TPI counter-2 59
CCCN1CCC(NC(=O)Cc2cccc(C)c2)CC1	none
CC1=CC(C/C(C)=C/COc2ccc3ccc(=O)oc3c2)OC1=O (stereo not drawn)	Mtb FBA inh 48 | Mtb FBA confirm 54 | GDH-TPI counter-2 44
Cc1cc(N2CCN(C)CC2)nc2ccc(NC(=O)CCC(=O)NCc3ccco3)cc12	Mtb FBA inh 31.9 | Mtb FBA confirm 68.3 | GDH-TPI counter-2 69.4
CCCCn1nc2cc(C(=O)NCC3CC3)ccc2c1OCC	Mtb FBA inh 88 | Mtb FBA confirm 144 | GDH-TPI counter-2 116
CN(C)c1ccc(CNC(=O)C2(C)Cc3c(-c4ccc(N(C)C)cc4)ccnc3O2)cc1 (stereo not drawn)	Mtb FBA inh 46 (no result: Rv3671c inh, Mtb betalactam, Mtb UGM inh) | Mtb FBA confirm 58 | GDH-TPI counter-2 50
Fc1ccc(NC(=S)Nc2cccc3ccccc23)cc1	none
CCC(=O)N1CCC(C)(C(=O)Nc2ccc3c(c2)OCO3)C1 (stereo not drawn)	none (no result: Rv3671c inh, Mtb betalactam, Mtb UGM inh)
Cc1ccc(-c2cc3nc(-c4ccccc4)cc(N4CCC5(CC4)OCCO5)n3n2)cc1	Mtb FBA inh 33 | Mtb FBA confirm active | GDH-TPI counter-2 active
COc1ccc(-c2ccccc2)cc1NC(=O)[C@@H]1O[C@H](CO)[C@H](O)[C@H](O)[C@H]1O	none (no result: Rv3671c inh, Mtb betalactam, Mtb UGM inh)
COC(=O)C1=CN(Cc2ccccc2)C=C(C(=O)OC)C1c1ccc(OC)c(OC)c1	none
Cn1c(=O)c2nc(Cl)c(-c3ccccc3)nc2n(C)c1=O	Mtb FBA inh 33 | Mtb FBA confirm 152 | GDH-TPI counter-2 105
CCCCOc1ccc(C(=O)NCC(=O)NCC(c2ccc(F)cc2)N2CCOCC2)cc1 (stereo not drawn)	none
O=C(NCc1ccco1)C(c1ccccc1)N(C(=O)Cc1cccs1)c1cccnc1 (stereo not drawn)	none
OC[C@@H]1CN(Cc2ccco2)C[C@H](n2cnc3c(N4CCOCC4)ncnc32)O1	none (no result: Rv3671c inh, Mtb betalactam, Mtb UGM inh)
CCc1cc(=O)oc2cc(C)cc(OCC(=O)NCCN3CCOCC3)c12	Mtb FBA inh 60.7 | Mtb FBA confirm 51.6 | GDH-TPI counter-2 65.9
Cc1ccc(C)c(C(=O)COC(=O)C(C)N2C(=O)C3C4CCC(C4)C3C2=O)c1 (stereo not drawn)	none (no result: FadD28 binding, Rv3671c inh)
CCCS(=O)(=O)NC(=O)C1(C)CCN(C(=O)c2ccc(C(=O)OC)cc2)C1 (stereo not drawn)	none (no result: Rv3671c inh, Mtb betalactam, Mtb UGM inh)
O=[N+]([O-])c1ccccc1S(=O)(=O)N1CCCC(C(F)(F)F)C1 (stereo not drawn)	Mtb FBA inh 41 | Mtb FBA confirm 46 | GDH-TPI counter-2 39
